About 3,300 (8.5%) of roughly 39,000 compounds were called active. For the sample, actives were picked, then their nearest neighbours and some compounds at random.

The test system of the test is HepG2. Description: cytotoxicity call (relative viability < 0.9). The following applies: 10 µM.
As to `CC(CCC(=O)O)C1CCC2C3CCC4CC(O)CCC4(C)C3CCC12C` (stereo not drawn), the cytotoxicity call was “inactive”.
With `O=C(CCCCCNC(=O)OCc1ccc(CO[C@@H]2C[C@H](C3CCCCC3)C=C(C(=O)N3CCCCCCC3)O2)cc1)NO`, the cytotoxicity call is “inactive”.
For the compound `C[C@@H]1CN([C@@H](C)CO)S(=O)(=O)c2ccc(C#Cc3ccc(F)cc3)cc2O[C@H]1CN(C)S(=O)(=O)c1ccc(F)cc1`, the cytotoxicity call is “inactive”.
For `C[C@H](CO)N1C[C@H](C)[C@H](CN(C)C(=O)Nc2ccc3c(c2)OCO3)OCc2cnnn2CCCC1=O`, the cytotoxicity call is “inactive”.
In the case of `C[C@@H]1CN([C@H](C)CO)C(=O)c2cccc(NS(=O)(=O)c3cn(C)cn3)c2O[C@@H]1CN(C)S(=O)(=O)c1ccc(F)cc1` it was “inactive”; in that of `C[C@H]1CCCCO[C@@H](CN(C)C(=O)Nc2ccc3c(c2)OCO3)[C@@H](C)CN([C@@H](C)CO)C(=O)c2cc(NC(=O)Nc3ccc(C(F)(F)F)cc3)ccc2O1`, “inactive”; in that of `COc1ccc(/C=C/C(=O)C=C(O)/C=C/c2ccc(OC)c(OC)c2)cc1OC`, “inactive”.
Under `Oc1c(I)cc(I)c2cccnc12` stands “active”.
For the compound `COc1cccc(S(=O)(=O)N2C[C@@H](O)COC[C@@H]3O[C@H](CC(=O)N4CCN(C)CC4)CC[C@H]32)c1`, the cytotoxicity call is “inactive”.
Under `C[C@H](O)C#Cc1ccc2c(c1)O[C@@H](CN(C)C(=O)c1ccncc1)[C@@H](C)CN([C@@H](C)CO)S2(=O)=O` stands “inactive”.
Consider `CCOC(=O)CC(=O)c1ccn(C)n1`, for which the cytotoxicity call was “inactive”.
In the case of `C[C@H](CO)N1C[C@H](C)[C@@H](CN(C)Cc2ccncc2)Oc2cc(C#CCN(C)C)ccc2S1(=O)=O`, the cytotoxicity call was “inactive”.
For the compound `COc1ccc(S(=O)(=O)N(C)C[C@@H]2OCCCC[C@@H](C)Oc3ccc(NC(=O)Nc4ccc(C(F)(F)F)cc4)cc3C(=O)N([C@H](C)CO)C[C@@H]2C)cc1`, the cytotoxicity call was “inactive”.
On to `Cc1noc(C)c1S(=O)(=O)Nc1ccc2c(c1)C(=O)N([C@H](C)CO)C[C@H](C)[C@@H](CN(C)C(=O)Nc1cccc3ccccc13)OCCCC[C@H](C)O2`, for which the cytotoxicity call was “active”.
In the case of `C[C@@H]1CN([C@@H](C)CO)C(=O)c2cccc(NC(=O)c3ccc(-c4nccs4)cc3)c2O[C@H]1CN(C)S(=O)(=O)c1ccc(Cl)cc1` it was “inactive”; in that of `O=C(N/N=C/[C@H](O)[C@H](O)[C@@H](O)[C@@H](O)CO)c1ccccn1`, “inactive”.
In the case of `C[C@@H]1CN([C@H](C)CO)C(=O)Cc2cc(NC(=O)CCCCCC(=O)Nc3ccccc3N)ccc2O[C@H]1CN(C)C(=O)Nc1ccccc1` it was “inactive”.
Under `C[C@@H](N)c1ccc(C(=O)Nc2ccnc3[nH]ccc23)cc1` stands “active”.
As to `C[C@H]1CN([C@@H](C)CO)C(=O)CCCn2nncc2CO[C@H]1CN(C)S(=O)(=O)c1ccc(C#N)cc1`, the cytotoxicity call was “inactive”.
Under `CCS(=O)(=O)Nc1ccc2c(c1)CC(=O)N2` stands “inactive”; under `O=C(CCCCCNC(=O)OC[C@H]1C(=O)O[C@@H](Cc2ccccc2)[C@H]2[C@H]3C(=CC(=O)[C@@H]3C3CC3)CN21)NO`, “inactive”; under `C[C@@H]1CN([C@@H](C)CO)C(=O)Cc2cc(NC(=O)CCC(F)(F)F)ccc2O[C@H]1CN(C)Cc1ccc(Oc2ccccc2)cc1`, “active”.
In the case of `C[C@H]1CCCn2nncc2COCCNC1=O` it was “inactive”.
`Cc1noc(C)c1NC(=O)Nc1ccc2c(c1)CC(=O)N([C@@H](C)CO)C[C@H](C)[C@H](CN(C)Cc1ccc(-c3ccccc3)cc1)O2`: the cytotoxicity call was “inactive”.
For the compound `CCC1(O)C(=O)OCc2c1cc1n(c2=O)Cc2cc3c(CN(C)C)c(O)ccc3nc2-1.Cl` (stereo not drawn), the cytotoxicity call was “active”.
On to `C[C@H]1CN([C@@H](C)CO)C(=O)c2cc(NS(=O)(=O)c3ccc(F)cc3)ccc2O[C@@H]1CN(C)Cc1ccc(-c2ccccc2)cc1`, for which the cytotoxicity call is “active”.
In the case of `COc1ccc(CN(C)C[C@H]2Oc3ccc(NC(=O)Nc4cccc5ccccc45)cc3C(=O)N([C@@H](C)CO)C[C@H]2C)cc1` it was “inactive”; in that of `C[C@H]1CN([C@@H](C)CO)C(=O)Cc2cc(NC(=O)Cn3cnnn3)ccc2O[C@@H]1CN(C)C(=O)Nc1ccc(C(F)(F)F)cc1`, “inactive”; in that of `Cc1noc(C)c1NC(=O)N[C@@H]1C=C[C@@H](CC(=O)N2CCN(C)CC2)O[C@H]1CO`, “inactive”.
Under `C[C@H](CO)N1C[C@H](C)[C@H](CN(C)C(=O)Nc2ccccc2)OCCCC[C@H](C)Oc2ccc(NC(=O)Nc3ccc4c(c3)OCO4)cc2C1=O` stands “inactive”.
Consider `Cc1ccc(C(=O)N(CCCN)[C@@H](c2nc3cc(Cl)ccc3c(=O)n2Cc2ccccc2)C(C)C)cc1`, for which the cytotoxicity call was “active”.
In the case of `CC(C)N1C[C@@H](CNCc2ccc(Oc3ccccc3)cc2)Oc2c(NC(=O)c3ccncc3)cccc2C1=O` it was “inactive”; in that of `CO[C@H]1/C=C\C=C(/C)C(=O)NC2=CC(=O)C=C(C2=O)[C@H](OC)[C@@H](C)C[C@H](OC)[C@H](O)[C@@H](C)/C=C(\C)[C@@H]1OC(N)=O`, “inactive”.
`C[C@H](NC(=O)C[C@H]1CC[C@@H](NC(=O)CN2CCOCC2)[C@@H](CO)O1)c1ccccc1`: the cytotoxicity call was “inactive”.
In the case of `CS(=O)(=O)N1C[C@@H](O)COC[C@@H]2O[C@H](CC(=O)NCc3ccccc3)CC[C@H]21` it was “inactive”.
Take `CCCCCCCCCCCCCCCCCCCCCCCCCCCCO`: the cytotoxicity call was “inactive”.
Under `Cc1ccc(S(=O)(=O)Nc2ccc3c(c2)C(=O)N([C@H](C)CO)C[C@@H](C)[C@@H](CN(C)C(=O)Nc2ccccc2)OCCCC[C@H](C)O3)cc1` stands “inactive”.
In the case of `C=CCN1C(=O)[C@@]2(O[C@@H](CCO)[C@H]([Si](C)(C)F)[C@H]2C)c2cc(N3C(=O)c4cccc5cccc3c45)ccc21` it was “inactive”; in that of `COc1ccc(NC(=O)N(C)C[C@@H]2OCCCC[C@H](C)Oc3ccc(NC(=O)Nc4ccc5c(c4)OCO5)cc3C(=O)N([C@H](C)CO)C[C@@H]2C)cc1`, “inactive”; in that of `C[C@@H]1CN([C@H](C)CO)C(=O)CCCn2cc(nn2)CO[C@@H]1CN(C)C(=O)Nc1cccc(Oc2ccccn2)c1`, “inactive”.
In the case of `COc1ccc(S(=O)(=O)Nc2ccc3c(c2)C(=O)N([C@H](C)CO)C[C@H](C)[C@H](CN(C)C(=O)Nc2c(C)noc2C)OCCCC[C@@H](C)O3)cc1` it was “inactive”; in that of `COc1ccc(S(=O)(=O)Nc2ccc3c(c2)C(=O)N([C@@H](C)CO)C[C@H](C)[C@@H](CN(C)Cc2ccc(-c4ccccc4)cc2)O3)cc1`, “active”; in that of `C[C@@H]1CCCCO[C@H](CN(C)C(=O)Nc2ccc(C(F)(F)F)cc2)[C@@H](C)CN([C@@H](C)CO)C(=O)c2cc(NS(=O)(=O)c3ccc(F)cc3)ccc2O1`, “inactive”.
As for `NNCCc1ccccc1`, the cytotoxicity call is “inactive”.
As to `CCOc1ccc(C(=O)Nc2ccc(S(=O)(=O)N3CCCC[C@@H]3c3cccnc3)cc2)cc1OCC`, the cytotoxicity call is “inactive”.
Under `C[C@H](CO)N1C[C@H](C)[C@H](CN(C)Cc2ccc(Oc3ccccc3)cc2)Oc2c(NS(=O)(=O)c3ccc(F)cc3)cccc2C1=O` stands “inactive”.
Under `C[C@@H]1CN([C@@H](C)CO)C(=O)c2cc(NC(=O)Nc3ccc4c(c3)OCO4)ccc2O[C@@H](C)CCCCO[C@@H]1CN(C)S(=O)(=O)c1cccs1` stands “inactive”; under `CC(=O)N(C)C[C@@H]1Oc2cc(C#CCN(C)C)ccc2S(=O)(=O)N([C@@H](C)CO)C[C@@H]1C`, “inactive”.
For `C[C@@H]1CCCCO[C@H](CN(C)Cc2ccc(C(F)(F)F)cc2)[C@H](C)CN([C@H](C)CO)C(=O)c2cc(NC(=O)Nc3ccc(C(F)(F)F)cc3)ccc2O1`, the cytotoxicity call is “active”.
Under `C[C@H]1CN([C@@H](C)CO)C(=O)c2cc(C#Cc3ccncc3)cnc2O[C@@H]1CN(C)S(=O)(=O)c1ccccc1F` stands “active”; under `C[C@@H]1CN([C@@H](C)CO)C(=O)c2cccc(NS(=O)(=O)c3ccc(Cl)cc3)c2O[C@H]1CN(C)Cc1ccc(-c2ccccc2)cc1`, “inactive”.
With `C[C@@H]1CN([C@H](C)CO)C(=O)c2cc(NS(=O)(=O)c3ccc(F)cc3)ccc2O[C@@H]1CN(C)C(=O)Nc1ccc(C(F)(F)F)cc1`, the cytotoxicity call was “inactive”.
Under `NCc1ccccc1-c1ccco1` stands “inactive”; under `C[C@H]1CCCCO[C@H](CN(C)C(=O)CCC(F)(F)F)[C@@H](C)CN([C@@H](C)CO)C(=O)c2cc(NS(=O)(=O)c3ccccc3)ccc2O1`, “inactive”; under `Cc1ccc(S(=O)(=O)Nc2ccc3c(c2)CC(=O)N([C@@H](C)CO)C[C@H](C)[C@@H](CN(C)Cc2ccc(Oc4ccccc4)cc2)O3)cc1`, “active”.
In the case of `C[C@H]1CN([C@@H](C)CO)C(=O)c2cc(NC(=O)Nc3ccc(C(F)(F)F)cc3)ccc2O[C@H]1CN(C)Cc1ccc(-c2ccccc2)cc1` it was “active”.
With `O=C(C[C@H]1CC[C@@H]2[C@H](COC[C@@H](O)CN2S(=O)(=O)c2ccc(Oc3ccccc3)cc2)O1)NCCN1CCCCC1`, the cytotoxicity call was “inactive”.
Under `COc1ccc(CNC(=O)C[C@H]2C[C@@H]3c4cc(NS(=O)(=O)c5ccc(F)cc5)ccc4O[C@@H]3[C@@H](CO)O2)cc1` stands “inactive”.
Under `CC(=O)OCCNC(=O)c1cccnc1` stands “inactive”; under `COc1ccc(NC(=O)Nc2ccc3c(c2)C(=O)N([C@H](C)CO)C[C@H](C)[C@H](CN(C)Cc2ccncc2)OCCCC[C@@H](C)O3)cc1`, “inactive”; under `C[C@@H]1CCCCO[C@@H](CN(C)Cc2ccc(C(F)(F)F)cc2)[C@H](C)CN([C@@H](C)CO)C(=O)c2cc(NC(=O)C3CCCCC3)ccc2O1`, “inactive”.
For the compound `C[C@H](CO)N1C[C@H](C)[C@H](CN(C)S(=O)(=O)c2ccc(F)cc2)Oc2ccc(NS(C)(=O)=O)cc2C1=O`, the cytotoxicity call was “inactive”.
For `Nc1ccn([C@@H]2O[C@H](CO)[C@H](O)[C@@H]2O)c(=O)n1`, the cytotoxicity call was “inactive”.
Turning to `COc1ccc([Si](C)(C)[C@@H]2[C@@H](CCO)O[C@]3(C(=O)N(Cc4cccc(N5C(=O)c6ccccc6Oc6ccccc65)c4)c4ccccc43)[C@H]2C)cc1`, the cytotoxicity call is “active”.
Under `C[C@H]1CN([C@@H](C)CO)C(=O)c2cccc(NC(=O)CCCCCC(=O)Nc3ccccc3N)c2O[C@H]1CN(C)Cc1ccc(-c2ccccc2)cc1` stands “inactive”.
With `C[C@@H]1CCCCO[C@@H](CN(C)C)[C@H](C)CN([C@H](C)CO)C(=O)c2cc(NC(=O)Nc3cccc4ccccc34)ccc2O1`, the cytotoxicity call is “inactive”.
In the case of `Cc1noc(C)c1NC(=O)Nc1ccc2c(c1)C(=O)N([C@H](C)CO)C[C@H](C)[C@@H](CN(C)S(=O)(=O)c1ccccc1)O2`, the cytotoxicity call was “inactive”.
In the case of `C[C@H](CO)N1C[C@H](C)[C@@H](CN(C)C(=O)Cc2ccncc2)Oc2cc(-c3cncnc3)ccc2S1(=O)=O` it was “inactive”.
Under `COc1ccccc1-c1ccc2c(c1)O[C@H](CN(C)CC1CCOCC1)[C@@H](C)CN([C@H](C)CO)S2(=O)=O` stands “inactive”.
In the case of `CN1C2CCC1CC(OC(=O)c1c[nH]c3ccccc13)C2.Cl` (stereo not drawn) it was “inactive”; in that of `O=C(C[C@@H]1C[C@H]2c3cc(NS(=O)(=O)c4ccc(F)cc4)ccc3O[C@H]2[C@H](CO)O1)NCc1ccccc1`, “inactive”; in that of `C[C@@H]1CN([C@H](C)CO)C(=O)c2cc(NC(=O)CCN3CCOCC3)ccc2O[C@H]1CN(C)CC1CCCCC1`, “inactive”.
For `C[C@@H]1CCCCO[C@@H](CN(C)Cc2ccc3c(c2)OCO3)[C@@H](C)CN([C@@H](C)CO)C(=O)c2cc(NC(=O)Nc3ccc(C(F)(F)F)cc3)ccc2O1`, the cytotoxicity call is “active”.
As to `C[C@H]1CCCCO[C@H](CN(C)C(=O)Nc2cccc3ccccc23)[C@@H](C)CN([C@@H](C)CO)C(=O)c2cc(NS(=O)(=O)c3ccc(F)cc3)ccc2O1`, the cytotoxicity call was “active”.
On to `C[C@H]1CCCCO[C@H](CN(C)CC2CCCCC2)[C@@H](C)CN([C@@H](C)CO)C(=O)c2cc(NC(=O)Cc3ccccc3)ccc2O1`, for which the cytotoxicity call is “active”.
Consider `C[C@@H]1CN([C@H](C)CO)C(=O)c2cc(NC(=O)CCN3CCOCC3)ccc2O[C@@H]1CN(C)S(=O)(=O)c1ccc(F)cc1`, for which the cytotoxicity call is “inactive”.
With `Cc1ccc(S(=O)(=O)Nc2ccc3c(c2)C(=O)N([C@H](C)CO)C[C@H](C)[C@@H](CN(C)C(=O)c2ccccc2)OCCCC[C@H](C)O3)cc1`, the cytotoxicity call is “inactive”.
Under `COc1ccc(S(=O)(=O)Nc2ccc3c(c2)C(=O)N([C@H](C)CO)C[C@H](C)[C@H](CN(C)Cc2ccc(-c4ccccc4)cc2)O3)cc1` stands “inactive”.

(Values after the antibiotic and cytotoxicity screens of Wong et al. (2023).)
